Out of some 420,000 compounds screened, about 50,000 (12%) were called active. About 26% were inconclusive and are not listed. The call rests on the fitted dose curve; in most records, active means well fitted inhibition curve with a large enough effect; inconclusive means small, poorly fitted or top-dose-only effect; inactive means flat fitted curve, though single readings scatter. This excerpt belongs to a sample that is enriched for actives.
Assay: qHTS for Inhibitors of human tyrosyl-DNA phosphodiesterase 1 (TDP1): qHTS in cells in presence of CPT; further: nearly all actives have a fitted effect of over 55% in size
Conditions: chicken DT40 Tdp1-/-;hTDP1 cells + 20 nM CPT, ATP luminescence, 48 h; series mostly up to 46.2 µM; activity change, negative = growth inhibition: at the top concentration
Outline: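 Chicken DT40 Tdp1-/- cells stably complemented with human TDP1 were seeded at 400 cells/well in medium containing 20 nM camptothecin, exposed to pin-transferred compounds, and grown at 37 °C for at least 48 hr. Viability was read as ATP luminescence.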
On the % scale 0 is the no-effect control and ±100 the full control effect; potency means the concentration at half of the fitted maximal effect.

SMILES | Potency | activity change, negative = growth inhibition
O=C(CSc1nnc(Cc2ccccc2)n1-c1ccccc1)N1CCOCC1 |  | 5.04% (inactive)
CCCCNC1(C#N)CCN(Cc2ccccc2)CC1 |  | -6.58% (inactive)
CCOC(=O)N1CCN(C(=O)c2ccc3nc4cc(Cl)ccc4c(=O)n3c2)CC1 |  | -27.5% (inactive)
Cc1nnc(CN(C)Cc2cn[nH]c2-c2ccc(-c3ccccc3)cc2)o1 |  | -0.178% (inactive)
Oc1ccc(N=Cc2sc3ccccc3c2Cl)cc1 | 13 µM (active) | 
CCOc1ccc(CN2CCCN(C)CC2)cc1 |  | -17.7% (inactive)
Cc1c(NC(=O)c2coc(=O)c(Br)c2)c(=O)n(-c2ccccc2)n1C | 2.59 µM (active) | 
Cc1cccc(N(C(=O)c2csnn2)C(C(=O)NCc2ccccc2)c2ccncc2)c1 (centres undefined) |  | -22% (inactive)
C=C(C)CNC(=S)N/N=C/c1ccccc1OCC(=O)O |  | -5.81% (inactive)
COc1ccc2nc(Nc3nc(-c4cc5ccccc5oc4=O)cs3)sc2c1 | 5.8 µM (active) | 
CC(=O)Nc1ccccc1Sc1ccc2c3c(cccc13)C(=O)N(c1ccc(C)cc1)C2=O | 11.6 µM (active) | 
CC1=C(C)CC(C(=O)NC(C)CCc2ccccc2)C(C(=O)O)C1 (centres undefined) |  | 16.8% (inactive)
COc1cc(N=Cc2c(O)c3ccccc3oc2=O)c(OC)cc1Cl |  | -28.4% (inactive)
CC1(C(=O)NS(=O)(=O)c2ccc(C#N)cc2)CCN1C(=O)c1ccc(C2CCCCC2)cc1 (centres undefined) |  | -41.5% (inactive)
O=C(CCc1ccccc1)Nc1ccnn1C1CCN(Cc2ccc(OCCO)cc2)CC1 |  | 6.63% (inactive)
CCCCNC(=O)C[C@@H]1C[C@@]2(C(=O)OCC)CCC=C2N(Cc2ccco2)C1=O |  | -11.1% (inactive)
CC(C)C(=O)Nc1nnc(SCC(=O)N2C(C)CCCC2C)s1 (centres undefined) |  | 4.9% (inactive)
CCOC(=O)c1sc(NC(=O)c2sc(C)nc2C)nc1C |  | -2.43% (inactive)
CCc1nc2ccccc2c(C(=O)NCc2ccc(OC)cc2)c1C |  | -20.2% (inactive)
CCCOc1ccc(/C=N/NC(=O)C2CC2)c(OCCC)c1 |  | -3.44% (inactive)
OC[C@@H]1CN(Cc2ccc(Cl)cc2)C[C@H](n2cnc3c(NCc4ccncc4)ncnc32)O1 |  | -15.7% (inactive)
COC(=O)c1cc(OCC(=O)NC2CCCc3ccccc32)cc(C(=O)OC)c1 (centres undefined) |  | 2.26% (inactive)
COc1ccc(NC(=O)Cn2ncn3c(cc4ccccc43)c2=O)c(OC)c1OC |  | 18.6% (inactive)
O=C(NCCN1CCOCC1)C1CCN(S(=O)(=O)c2ccccc2)CC1 |  | 13.8% (inactive)
Cc1cc2nc(NC(=O)c3ccc(S(=O)(=O)N4CCOCC4)cc3)sc2cc1C |  | -6.36% (inactive)
COc1ccc(-c2nc(CS(=O)CC(=O)NCc3ccccc3)c(C)o2)cc1OC (centres undefined) |  | -20.6% (inactive)

SMILES | Potency | activity change, negative = growth inhibition
C=CC[C@H](CC(=O)OC(C)(C)C)C(=O)OC[C@H]1CCCN1C(=O)[C@H](CC=C)CC(=O)N(CCO)Cc1ccccc1 | 16.4 µM (active) | 
O=C(Nc1ccccn1)C1CCN(S(=O)(=O)c2ccc3c(c2)OCCO3)CC1 |  | -7.52% (inactive)
Cc1ccnc(-n2sc3ccccc3c2=O)n1 | 7.31 µM (active) | 
Cc1ccc(S(=O)(=O)N2C[C@]3(O)C[C@@H]4C(=O)N(c5ccccc5)C(=O)[C@@H]4C[C@]3(OC(=O)NC3CC3)C2)cc1 |  | -5.7% (inactive)
COC(=O)c1sc(-c2ccc(C(C)(C)C)cc2)cc1NC(=O)/C=C/C(=O)O | 4.61 µM (active) | 
CCCCOc1ccc(CSC(=N)N)cc1[N+](=O)[O-] | 13 µM (active) | 
COCCCNC(=O)Cn1cc(/C=C(\C#N)C(=O)N2CCN(c3ccccc3)CC2)c2ccccc21 |  | 3.39% (inactive)
O=c1c2c3c(sc2n(CCN2CCCC2)c(=O)n1Cc1ccccc1)CCCCC3 | 13 µM (active) | 
O=C(OCc1ccccc1)c1ccc(O)cc1 |  | -30.5% (inactive)
Cc1nc2ccccc2c(=O)n1-c1ccc(NS(=O)(=O)c2ccc(F)cc2F)cc1 |  | -12.3% (inactive)
CCNC(=O)Nc1ccc(S(=O)(=O)Nc2cnc(C)nc2C)cc1 |  | -2.56% (inactive)
C=CCc1c(C)nc2cc(-c3ccccc3)[nH]n2c1=O |  | -22.6% (inactive)
CC(C)OCC(O)CN1CCN(C(c2ccccc2)c2ccccc2)CC1 (centres undefined) |  | -17.3% (inactive)
COc1ccc(C(=O)O)cc1S(=O)(=O)NC1CCN(Cc2ccccc2)CC1 |  | 14.9% (inactive)
CC1=NN(C(=O)c2ccc(Br)cc2)C(O)(c2ccccc2)C1 (centres undefined) |  | -21% (inactive)
COc1ccc(-c2cc(NC=O)c3ncc(-c4ccccc4)n3c2)cc1OC | 6.51 µM (active) | 
COc1ccc(CC(=O)NCc2nnc(SCC(=O)Nc3ncc(C)s3)n2C)cc1 | 16.4 µM (active) | 
O=C(NC1CCCC1)C(c1c(F)cccc1Cl)N(C(=O)c1csnn1)C1CC1 (centres undefined) |  | -3.21% (inactive)
CCCC(=O)Nc1cc2nn(-c3ccccc3)nc2cc1C |  | -1.95% (inactive)
COC(=O)c1ccc(CNC(=O)C2CCC(=O)N(Cc3ccccn3)C2)cc1 (centres undefined) |  | -14.2% (inactive)
Cc1ccc(NC(=O)COC(=O)C2CC2)cc1S(=O)(=O)N1CCOCC1 |  | -2.36% (inactive)
CC1CC(C)CN(C/C=C/c2ccccc2[N+](=O)[O-])C1 (centres undefined) |  | -20.7% (inactive)
NC(=O)c1oc2ccccc2c1NC(=O)CS(=O)(=O)c1ccccc1 |  | -14.5% (inactive)
COc1ncnc2c1ncn2CCCNCCN1CCOCC1 |  | 7.08% (inactive)
COc1ccc(OC)c(Cc2nnc(CCC(=O)NC3CCCC3)o2)c1 |  | 24.7% (inactive)
CC[C@]12c3[nH]c4cc(CCC(=O)N(C)C)ccc4c3CCN1C(=O)[C@@H](CC(=O)NCCCn1ccnc1)C[C@@H]2C(=O)N1CCN(C(=O)C2CC2)CC1 |  | 9.71% (inactive)

SMILES | Potency | activity change, negative = growth inhibition
CC(C)C(NS(=O)(=O)c1cccs1)C(=O)Nc1nc(C(C)(C)C)cs1 (centres undefined) | 16.4 µM (active) | 
NS(=O)(=O)c1ccc2nc(NC(=O)C3=COCCO3)sc2c1 |  | 7.48% (inactive)
CC(Sc1nnc(C2CC2)n1C1CC1)C(=O)Nc1ccc(C(N)=O)cc1 (centres undefined) |  | -11.7% (inactive)
CC(=O)Nc1ccc(S(=O)(=O)N(C)c2ccc(OCC(=O)OCC(=O)N3CCCCC3)cc2)cc1 |  | 5.25% (inactive)
COc1ccc(-c2ccc3[nH]c4c(c3c2)CCN2C[C@H]3[C@H](C)ON(C)[C@H]3C[C@@H]42)cc1 | 20.6 µM (active) | 
CC(=O)N1CCN(C(=O)c2cc(-c3ccc(Cl)s3)nc3ccccc23)CC1 |  | -7.3% (inactive)
Cn1cc(C(=O)NCc2ccccc2F)cn1 |  | -0.179% (inactive)
COc1ccc(CNC(=O)CN(c2ccc(OC)c(Cl)c2)S(=O)(=O)c2ccc(C)cc2)cc1 | 25.9 µM (active) | 
Cc1cccc(CSc2nc3ccncc3n2Cc2ccc(C(=O)O)cc2)c1 |  | -0.967% (inactive)
COc1ccc(CNC(=O)COC(=O)C(CCSC)N2C(=O)c3ccccc3C2=O)cc1 (centres undefined) |  | -1.64% (inactive)
COc1cccc(COC(=O)C2CCN(S(=O)(=O)c3cccs3)CC2)c1OC |  | -0.942% (inactive)
Cc1cccc(NC(=O)c2cccc(C(=O)Nc3cccc(C)c3C)n2)c1C |  | -23.1% (inactive)
COc1ccc2c(c1)C(C)=CC(C)(C)N2C(=O)CNCc1ccc2c(c1)OCO2 | 20.6 µM (active) | 
Cc1ccc(C(=O)Nc2nc(N)n(-c3ccccc3)n2)cc1 |  | -3.52% (inactive)
CCOC(=O)c1ccc(NC(=O)CSc2ncccn2)cc1 |  | -27.6% (inactive)
Cc1cc(C)c2c(n1)sc1c(=O)n(-c3ccccc3)c(=O)[nH]c12 |  | 1.18% (inactive)
O=C(c1ccc(Cl)cc1)N1N=C(c2ccccn2)CC1(O)C(F)(F)F (centres undefined) | 25.9 µM (active) | 
CC(=O)N1c2ccc(S(=O)(=O)N3CCCC(C(=O)Nc4cccc(Cl)c4)C3)cc2CC1C (centres undefined) | 16.4 µM (active) | 
COc1ccc(C2CC(=O)Oc3ccc(C(C)(C)C)cc32)cc1 (centres undefined) |  | 3.87% (inactive)
Cc1onc(-c2ccccc2Cl)c1C(=O)OCc1nnc(-c2ccccc2)o1 | 18.4 µM (active) | 
CCc1ccc(CN(C)C(=O)CCc2nnc(-c3ccc(-c4ccccc4)cc3)o2)nc1 | 18.4 µM (active) | 
Cc1cccc(C)c1NC(=O)C(c1cccc(F)c1)N1CCN(C)CC1 (centres undefined) |  | -28.4% (inactive)
CCn1c(SCC(=O)Nc2ccc3c(c2)OCCO3)nnc1-c1ccncc1 |  | 3.72% (inactive)
CCC(=O)Nc1ccc(Nc2nc(Cl)nc(Nc3ccc(NC(=O)CC)cc3)n2)cc1 |  | -9.94% (inactive)
COC(=O)C1(CCSC)NC(c2ccc(OC)cc2OC)C2C(=O)N(c3cccc(C(C)=O)c3)C(=O)C21 (centres undefined) |  | -0.339% (inactive)
CC(C)N(C(=O)Cn1c(SCC(=O)N2CCN(c3ccccc3)CC2)nc2ccccc21)C(C)C |  | 0.282% (inactive)

SMILES | Potency | activity change, negative = growth inhibition
CN(Cc1ccccc1)C(=O)[C@@H]1CCCN1C(=O)[C@@H]1CCCN1C(=O)c1c(F)cccc1F |  | 1.59% (inactive)
COc1ccc(NC(=O)C2=NNC(=O)CC2)cc1S(=O)(=O)N1CCCCC1 |  | -28.9% (inactive)
CCOC(=O)C1CCN(c2c(Nc3cc(C)cc(C)c3)c(=O)c2=O)CC1 | 14.6 µM (active) | 
Cc1noc(C)c1NC(=O)Nc1ccc2c(c1)C(=O)N([C@H](C)CO)C[C@H](C)[C@@H](CN(C)C(=O)Nc1ccc(C(F)(F)F)cc1)O2 |  | -8.79% (inactive)
OC[C@@H]1CN(C2CCCC2)C[C@H](n2cnc3c(NC4CCC4)ncnc32)O1 |  | -0.382% (inactive)
CCc1nn(CC(=O)NCC(C)c2ccccc2)c(=O)c2cc3occc3n12 (centres undefined) |  | -15.7% (inactive)
Cc1nn(-c2ccccc2)c(C)c1/C=C/C(=O)OC(C)C(N)=O (centres undefined) |  | 0.211% (inactive)
Cc1ccn(-c2cccc(-n3ccc(C)n3)n2)n1 |  | -1.46% (inactive)
CCCOC(=O)c1ccc(N2C(=O)c3ccccc3C2=O)cc1 |  | -3.9% (inactive)
COCCNc1ncnc2ccc(-c3ccccc3CN(C)C)cc12 |  | 2.72% (inactive)
Cc1c(C(=O)NC(C)C2CC3CCC2C3)cccc1[N+](=O)[O-] (centres undefined) |  | -8.19% (inactive)
Cc1ccccc1Nc1nn2c(=O)c3ccc(C(=O)NCCc4ccc(Cl)cc4)cc3nc2s1 | 5.8 µM (active) | 
CC(=O)Nc1ccc(NC(=O)CSc2ncnc3c2cnn3Cc2ccccc2)cc1 | inactive | 
CCC(C)(C)NC(=O)CN(C(=O)C(=O)Nc1ccc2c(c1)OCCO2)C(C)(C)CC |  | -19.8% (inactive)
COc1ccc(S(=O)(=O)N2CCOCC2)cc1C(=O)NC1CCCCC1 |  | -6.97% (inactive)
CCOc1ccc(S(=O)(=O)N2CCCCC2)cc1NC(=O)CN1CCCC1c1cccs1 (centres undefined) | 3.66 µM (active) | 
CCCCn1c(N)c(N(CCOC)C(=O)c2cccc(S(=O)(=O)N(C)c3ccccc3)c2)c(=O)[nH]c1=O |  | 0.657% (inactive)
Cc1ccc(Nc2nc3ccccc3nc2-n2nc(C)cc2C)c(Cl)c1 |  | 8.53% (inactive)
N=C1c2ccccc2-c2ccccc21 |  | -0.123% (inactive)
CCCc1nc2ccccc2c(=O)n1/N=C/c1ccc(O)c(O)c1 | 11.6 µM (active) | 
CC(C)OCCCNC(=O)CNC(=O)c1cccs1 |  | 3.22% (inactive)
Cc1ccc(S(=O)(=O)NCC(=O)NNC(=O)c2ccc(Br)cc2)cc1C |  | 8.9% (inactive)
CCOc1ccc(C(=O)Nc2cccc(SC)c2)cc1 | 6.51 µM (active) | 
S=C(Nc1cccc(Cl)c1)Nc1ccc2c(c1)OCCO2 |  | -30.1% (inactive)
Cc1ccccc1CSc1nc(-c2ccccc2)nc2c1Cc1c(CO)cnc(C)c1O2 |  | 6.78% (inactive)
COCCNC(=O)C1(C)CCCN(Cc2cccc(F)c2)C1 (centres undefined) |  | -22.2% (inactive)
